Reference: ChEMBL document CHEMBL1157539, “Thousands of chemical starting points for antimalarial lead identification” (Nature, 2010)
Values joined by “and” are separate entries in the source; they are usually repeats but may differ in a detail not shown here. Identical values can stand only once.

tested on: Plasmodium falciparum; assay: GSK_TCMDC: Inhibition of Plasmodium falciparum Dd2 in whole red blood cells, using parasite LDH activity as an index of growth. Test compounds present at 2uM; format: functional

Row | SMILES | Inhibition
1 | CCOc1cc(OCC)c2ccccc2c1CNCCCCCCNCc1c(OCC)cc(OCC)c2ccccc12.CS(=O)(=O)O | 89%
2 | CC/N=C(/NCCCCCCN/C(=N/CC)NCc1ccccc1)NCc1ccccc1.I | 95%
3 | Cl.Oc1c(CNC2CCCCC2)cc(Cl)c2ccccc12 | 100%
4 | COc1ccc2ncc(F)c(C(O)CN3CCC(NCc4ccc5c(n4)NC(=O)CO5)CC3)c2c1.Cl (stereo not given) | 51% and 88%
5 | COc1cc(Cc2cnc(N)nc2N)cc(OCCCCCCC(=O)O)c1OC | 2%
6 | Cc1c(C(C)(C)C)ccc2nc(N)nc(N)c12 | 0%
7 | Nc1nc(Cc2ccc(Cl)cc2)nc(Cc2ccc(Cl)cc2)n1 | 0%
8 | CCCc1cc(OC)c(CC2c3cc(O)c(Cl)cc3C(c3ccccc3)CN2C)cc1OC.Cl (stereo not given) | 100%
9 | CCOc1cc2ncnc(Nc3ccc(OCc4ccccc4OC)c(OC)c3)c2cc1OCC.Cl | 52%
10 | CN1CCN(c2ccc3[nH]c(-c4ccc5[nH]c(-c6ccc([N+](=O)[O-])c(N)c6)nc5c4)nc3c2)CC1 | 100%
11 | CCCCSc1ccc(CNCCCCCCNCc2ccc(SCCCC)c3ccccc23)c2ccccc12.CS(=O)(=O)O | 48%
12 | CCCCCCOc1ccc2ccccc2c1CNCCCCCCNCc1c(OCCCCCC)ccc2ccccc12.CS(=O)(=O)O | 55%
13 | Cc1nc(C)c(-c2ccc(Oc3ccc(Cl)cc3)c(Cl)c2)c(O)c1Br | 96%
14 | COc1ccc(OC)c(Cc2c(C)nc3nc(N)nc(N)c3c2C)c1.Cl | 0%
15 | CCN1C(=O)C(=NN=C(S)N2CCCC2)c2ccccc21 | 9%
16 | CCCCNCCOc1ccc(-c2nc(-c3ccccc3)c(-c3ccccc3)[nH]2)cc1 | 34%
17 | Br.CC(C)(C)OC(=O)N[C@@H](CS(=O)(=O)CCNC(=N)COCc1ccccc1)C(=O)OC(C)(C)C | 76%
18 | Cl.Oc1cc2ccccc2cc1CNC1CCCCC1 | 89%
19 | CC(C)Oc1ccc2ccccc2c1CNCCCCCCNCc1c(OC(C)C)ccc2ccccc12.CS(=O)(=O)O | 90%
20 | Nc1ncc(-c2ccc(S(=O)(=O)Nc3ccc(C(=O)N[C@@H](CCC(=O)O)C(=O)O)cc3)cc2)c(=O)[nH]1 | 0%

Row | SMILES | Inhibition
21 | COc1ccc2c(OC)cccc2c1CNCCCCCCNCc1c(OC)ccc2c(OC)cccc12.CS(=O)(=O)O | 28%
22 | Cc1nc(C)c(-c2ccc(Cl)cc2)c(O)c1I | 96%
23 | Cc1nc(N)nc(N)c1-c1ccc(Br)c(Br)c1 | 1%
24 | CCc1ccc(Cc2cnc3nc(N)nc(N)c3c2C)cc1 | 0%
25 | Cc1nc(N)nc(N)c1-c1cc(Cl)c(Cl)c(Cl)c1 | 0%
26 | CCOc1ccc(CNCCCCCCNCc2ccc(OCC)c3ccccc23)c2ccccc12.CS(=O)(=O)O | 75%
27 | CCNC(=O)CCc1cccc(Br)c1 | 54%
28 | CC(C)Cn1cc2c(ccc3nc(N)nc(N)c32)n1 | 2%
29 | Nc1nc(N)c2c(Oc3cc(Cl)c(Cl)c(Cl)c3)cccc2n1 | 92%
30 | Nc1nc(N)c2c(ccc3c2ccn3Cc2cccc(F)c2)n1 | 99%
31 | COc1cc(Cc2cnc(N)nc2N)cc(OCCCS(=O)(=O)O)c1OC | 0%
32 | CCc1nc(N)nc(N)c1-c1ccc2c(c1)CCCC2 | 0%
33 | Cl.Nc1nc(N)c2c3c(ccc2n1)NCCC3 | 0%
34 | CC1CCN(Cc2c(O)ccc3c(CN4CCC(C)CC4)c(O)ccc23)CC1.Cl | 86%
35 | COc1cc(CCNC(=O)Cc2ccc3ccccc3c2)ccc1OCc1ccccc1 | 61%
36 | Nc1nc(N)c2cc(Cc3ccc([N+](=O)[O-])cc3)cnc2n1.O=S(=O)(O)O | 0%
37 | CCN(CC)CCNc1cc(C)nc(NC(=N)Nc2ccc(Cl)cc2)n1.Cl | 0%
38 | CCCCc1cc(Cc2cnc(N)nc2N)cc(OC)c1OC.Cl | 0%
39 | Cc1nc(C)c(-c2ccc(Oc3cc(Cl)cc(Cl)c3)cc2)c(O)c1Cl | 96%
40 | Nc1nc(N)c2c(Oc3ccc(Cl)c(Cl)c3)cccc2n1 | 22%
